# Experimental data taken from the supplement of paper PMC6555819.
# What was measured:
# Assay in all cases: PBM binding z-score (relative to random genomic background probes); higher = stronger binding; sequences stand for … in GC…GCGATTGACAGCGTAGAATGAAGG
# [1] = system: RARb homodimer (NR concentration 270 nM)
# Procedure, shortened: (§1)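 Binding z-scores take random background probes as their reference. They come from custom Agilent 4×180K protein-binding microarrays incubated 1 h with ligand-free nuclear receptor dimers, with antibodies against each partner (one per run) detecting binding. Scanned fluorescence was regression-normalized.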
# [2] = system: RARg:RXRa (NR concentration 270 nM, RXRa partner concentration 90 nM)
# Procedure, shortened: as §1
# [3] = system: RARg homodimer (NR concentration 270 nM)
# Procedure, shortened: as §1
# [4] = system: RXRa DBDmut IVT, anti-RXR (DBD mutation: RXRa K156A/R161A, NR concentration 90 nM)
# Procedure, shortened: as §1
# [5] = system: RXRa homodimer (NR concentration 180 nM)
# Procedure, shortened: as §1
# [6] = system: THRa:RXRa (NR concentration 90 nM, RXRa partner concentration 90 nM)
# Procedure, shortened: as §1
# [7] = system: THRa homodimer (NR concentration 90 nM)
# Procedure, shortened: as §1
# [8] = system: VDR homodimer (NR concentration 270 nM)
# Procedure, shortened: as §1
Sequence,PBM binding z-score [1],PBM binding z-score [2],PBM binding z-score [3],PBM binding z-score [4],PBM binding z-score [5],PBM binding z-score [6],PBM binding z-score [7],PBM binding z-score [8]
AGAATGAGGTTATTAAAATCAGGGAATTGCGGTC,0.836,0.827,0.788,1.46,1.43,1.89,0.676,0.874
CAAACAAGGTCAAGGTCAAAGTCGGTTTGTGCCA,5.74,,7.76,4.13,,4.6,4.5,5.71
CCTATTAGTTGACCATCAGGGCAACCGAAGCTCG,1.35,0.553,0.807,0.518,0.205,1.19,0.957,0.592
CCAAGTTGGTCAGGAGGTCACACACCGGATATGA,4.38,5.05,4.59,1.39,4.6,3.5,1.96,2.65
CGTCAAAGCTCAAGGTAACGTAACAGAAAGCAGC,-0.207,0.00785,0.083,-0.317,0.0693,1.29,0.693,-0.4
CCGACTGGGGGAAGGTTACCATAACGCACAGCCA,0.998,1.06,1.02,-0.37,1.02,1.1,0.107,0.178
CCGACTGGGGCCAAGGTTACCATACTCAGTACGA,1.87,0.875,1.17,0.424,1.12,1.88,1.07,0.551
TCTATTAGTTGATTAGGGCAAGCGAAACAGCGGA,0.589,0.429,0.466,0.689,0.305,0.409,0.23,0.398
TGTCAAAGTTCAGAGGTAACGTAAGTATCCACAC,3.02,4.64,4.84,3.01,4.22,2.53,0.262,2.11
GCTAGCATGCCATTTGGGTCACTCAATGACGGGC,1.77,0.756,0.805,-0.283,0.99,1.69,0.874,0.0275
AGTCAATGTTCATCTAGGTAACGTAAGATATGCT,-0.0821,0.125,0.41,0.291,0.0893,0.616,0.345,-0.282
CAAACTAGGTTACAGAGGTCAAAGTCCGTGCGTA,4.97,6.01,5.51,2.53,7.1,4.14,2.24,5.09
CGTCAAAATTCAACTAAGGTAACGTAAAGCACGC,0.445,0.33,0.586,0.407,0.529,2.94,1.75,0.233
CAAACAAGGTCAAGAGGTCAAAGTCCGCTTCCCG,6.24,,8.91,3.92,,,3.28,5.74
TCATATAGGTAAAGGCTAGGTGAAAGTCCGATCT,0.981,0.769,0.425,1.27,0.971,1.3,0.205,0.0425
AGAATGAGGTTCTTAAGATCAGGGAATTGCGGTC,-0.377,-0.106,-0.186,0.301,-0.00148,0.365,0.000852,-0.0897
AGAACGAGGGTAATGAGTTGATAGCACGGGTGGC,-0.134,0.312,0.371,0.405,0.5,-0.0331,-0.615,1.53
CAAACTAGGACAAAGGTCAAAGTCGAGCCAACCA,4.67,6.7,5.88,2.3,7.22,4.13,1.18,2.51
ACTATTAGTTGACTTAGGGCAACCGTTACGACGC,1.34,0.618,0.892,1.01,0.622,1.53,0.619,0.195

Sequence,PBM binding z-score [1],PBM binding z-score [2],PBM binding z-score [3],PBM binding z-score [4],PBM binding z-score [5],PBM binding z-score [6],PBM binding z-score [7],PBM binding z-score [8]
CCGAGTGGGGCAAAGGTTACCATACTCAGTACGA,2.45,3.55,1.75,0.25,3.67,1.86,-0.359,0.16
ACTACTTGGTCAGCTGAGGTCACACACAATTCGG,4.44,4.3,4.38,1.76,4.45,5.04,5.43,3.73
AGAACGAGGGCACGATGAGTTGATAGCAGAGTAG,1.22,2.18,2.42,1.77,1.57,2.03,0.236,1.66
TCGAGTAGGTTACCAATGGGGTATTCAGCTTTCT,0.128,0.0634,0.354,0.563,0.443,0.253,-0.473,-0.39
TTGCCTAGGTCAGATCGGGCCAGTATACGCTATA,2.16,2.77,3.6,0.0965,1.51,3.9,-0.108,-0.389
ATCTCTAGCTAACCAAGTTCAGTGAATGCCGAAC,1.01,0.314,0.399,0.573,0.0234,0.509,0.214,2.29
CCGACTGGGCCAAAAAGGTCATTGATGCCGATAA,4.22,4.39,3.5,0.66,4.52,3.14,0.199,2.14
CCTAGAAGGCCAGGGTCACTCAAGCATTTCGCTT,3.02,3.47,3.15,0.637,3.9,2.96,1.16,2.13
ACAGACAGGTGATGATGGTAACTCAGGCTATCAT,0.184,0.343,0.369,-0.173,0.335,0.48,0.015,0.157
CCGACTGGGGCAGCAAGGTTACCATACCATCCGG,1.52,0.772,0.82,-0.746,0.706,1.21,0.373,0.0128
ACTATTAGTTGAGACGAGGGCAACCTATAGGTTG,1.39,0.509,0.764,0.356,0.544,2.63,0.429,0.902
CTCGAATGGTCGGTTGAGGTGAGTATACGGATAA,0.181,-0.0812,0.168,-0.376,-0.171,2.85,1.49,0.136
CAAACTAGGTCACGAACGGTCAAAGTCGAATGAC,4.43,5.69,6.24,1.66,4.56,4.08,1.74,1.44
GCTATTAGTTGAAAGGGCAACCAAATGATTCTCG,2.12,1.54,1.36,1,1.26,0.682,-0.397,0.22
CCAGACAGGTGAGAAGGGAACTCAGCCTCGATTA,0.237,-0.0873,0.115,0.063,0.0773,0.215,0.0826,-0.25
TCATATAGGTAATACAGGTGAAAGTTGGCATCTA,0.923,1.02,0.788,1.86,1.69,1.19,0.467,0.572
TCTAGTTGGTCAAAGGTCATACACTCGAAATGCG,5.06,6.94,5.49,2.31,8.07,4.15,1.94,3.4
ATCGAAATGTCGAAGGTGAGTATACCCACCCGAA,-0.167,0.233,0.587,-0.753,0.434,-0.023,-0.43,-0.0115
CCCACTGGGCCACGAAAGGTCATTGATTCAGTGA,4.6,4.7,4.33,-0.145,4.87,4.11,1.09,2.4
